Assay results: PubChem BioAssay
Calls of active or inactive are those of the source.

Tests used:
[1] = binders of probe aFSTL3 on microarray, primary screen, stem cell growth factor project, biochemical, small-molecule microarray, fluorescence 635/667 (AID 1064); settings: higher = more signal;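 also: measures binding of the biotinylated anti-FSTL3 antibody to printed compounds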
[2] = binders from COS7 lysate, DM2A8 probe, primary screen, torsin A project, cell lysate, small-molecule microarray, fluorescence 635/667 (AID 1065); settings: higher = more signal, COS7 lysate expressing mutant human TOR1A
[3] = binders of probe aFGF2 on microarray, primary screen, stem cell growth factor project, biochemical, small-molecule microarray, fluorescence 635/667 (AID 1067); settings: higher = more signal;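 also: measures binding of biotinylated aFGF2 protein to printed compounds on slides; z-score merges feature fluorescence and signal-to-noise across triplicate slides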
[4] = binders of probe aFGF10 on microarray, primary screen, stem cell growth factor project, biochemical, small-molecule microarray, fluorescence 635/667 (AID 1071); settings: higher = more signal;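 also: score merges 667 nm spot intensity and signal to noise from triplicate slides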
[5] = biological target: Neurogenic locus notch homolog protein 2 (Homo sapiens) (UniProt Q04721); experiment: Notch2 binders on small-molecule microarrays, primary screen, biochemical, small-molecule microarray, 635 nm fluorescence, stem cell growth factors (AID 1073); settings: Notch2 binding, higher = more signal
[6] = biological target: Pro-neuregulin-1, membrane-bound isoform (Homo sapiens) (UniProt Q02297); experiment: NRG1 binders on small-molecule microarrays, primary screen, psychiatric disease protein project, biochemical, small-molecule microarray, fluorescence 635/667 (AID 1075); settings: NRG1 binding, 635 nm fluorescence, higher = more signal;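 also: score combines 667 nm spot fluorescence with signal to noise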
[7] = test system: Neuregulin-1 EGF-like domain; experiment: binders of neuregulin-1 EGF-like domain, primary screen, biochemical, small-molecule microarray, 635 nm fluorescence (AID 1081); settings: small-molecule microarray binding, higher = more signal;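 also: binding of the protein to compounds printed on small-molecule microarray slides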
[8] = FRG1 promoter luciferase signal modulators, primary screen, FRG1 inhibition for FSHD, cell-based, C2C12 myotubes, firefly/Renilla luciferase, luminescence (AID 1084); settings: higher = more signal, called active from +8 up or from −8 down
[9] = binders of probe aFST on microarray, primary screen, stem cell growth factor project, biochemical, small-molecule microarray, fluorescence 635/667 (AID 1086); settings: higher = more signal;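 also: score merges 667 nm fluorescence with signal-to-noise of each printed compound spot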
[10] = binders of probe aHhip on microarray, primary screen, stem cell growth factor project, biochemical, small-molecule microarray, fluorescence 635/667 (AID 1087); settings: higher = more signal;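 also: score merges spot fluorescence at 667nm with spot signal to noise ratio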

Sequence of Neurogenic locus notch homolog protein 2 (Homo sapiens) (Q04721 whole entry, looked up, canonical isoform): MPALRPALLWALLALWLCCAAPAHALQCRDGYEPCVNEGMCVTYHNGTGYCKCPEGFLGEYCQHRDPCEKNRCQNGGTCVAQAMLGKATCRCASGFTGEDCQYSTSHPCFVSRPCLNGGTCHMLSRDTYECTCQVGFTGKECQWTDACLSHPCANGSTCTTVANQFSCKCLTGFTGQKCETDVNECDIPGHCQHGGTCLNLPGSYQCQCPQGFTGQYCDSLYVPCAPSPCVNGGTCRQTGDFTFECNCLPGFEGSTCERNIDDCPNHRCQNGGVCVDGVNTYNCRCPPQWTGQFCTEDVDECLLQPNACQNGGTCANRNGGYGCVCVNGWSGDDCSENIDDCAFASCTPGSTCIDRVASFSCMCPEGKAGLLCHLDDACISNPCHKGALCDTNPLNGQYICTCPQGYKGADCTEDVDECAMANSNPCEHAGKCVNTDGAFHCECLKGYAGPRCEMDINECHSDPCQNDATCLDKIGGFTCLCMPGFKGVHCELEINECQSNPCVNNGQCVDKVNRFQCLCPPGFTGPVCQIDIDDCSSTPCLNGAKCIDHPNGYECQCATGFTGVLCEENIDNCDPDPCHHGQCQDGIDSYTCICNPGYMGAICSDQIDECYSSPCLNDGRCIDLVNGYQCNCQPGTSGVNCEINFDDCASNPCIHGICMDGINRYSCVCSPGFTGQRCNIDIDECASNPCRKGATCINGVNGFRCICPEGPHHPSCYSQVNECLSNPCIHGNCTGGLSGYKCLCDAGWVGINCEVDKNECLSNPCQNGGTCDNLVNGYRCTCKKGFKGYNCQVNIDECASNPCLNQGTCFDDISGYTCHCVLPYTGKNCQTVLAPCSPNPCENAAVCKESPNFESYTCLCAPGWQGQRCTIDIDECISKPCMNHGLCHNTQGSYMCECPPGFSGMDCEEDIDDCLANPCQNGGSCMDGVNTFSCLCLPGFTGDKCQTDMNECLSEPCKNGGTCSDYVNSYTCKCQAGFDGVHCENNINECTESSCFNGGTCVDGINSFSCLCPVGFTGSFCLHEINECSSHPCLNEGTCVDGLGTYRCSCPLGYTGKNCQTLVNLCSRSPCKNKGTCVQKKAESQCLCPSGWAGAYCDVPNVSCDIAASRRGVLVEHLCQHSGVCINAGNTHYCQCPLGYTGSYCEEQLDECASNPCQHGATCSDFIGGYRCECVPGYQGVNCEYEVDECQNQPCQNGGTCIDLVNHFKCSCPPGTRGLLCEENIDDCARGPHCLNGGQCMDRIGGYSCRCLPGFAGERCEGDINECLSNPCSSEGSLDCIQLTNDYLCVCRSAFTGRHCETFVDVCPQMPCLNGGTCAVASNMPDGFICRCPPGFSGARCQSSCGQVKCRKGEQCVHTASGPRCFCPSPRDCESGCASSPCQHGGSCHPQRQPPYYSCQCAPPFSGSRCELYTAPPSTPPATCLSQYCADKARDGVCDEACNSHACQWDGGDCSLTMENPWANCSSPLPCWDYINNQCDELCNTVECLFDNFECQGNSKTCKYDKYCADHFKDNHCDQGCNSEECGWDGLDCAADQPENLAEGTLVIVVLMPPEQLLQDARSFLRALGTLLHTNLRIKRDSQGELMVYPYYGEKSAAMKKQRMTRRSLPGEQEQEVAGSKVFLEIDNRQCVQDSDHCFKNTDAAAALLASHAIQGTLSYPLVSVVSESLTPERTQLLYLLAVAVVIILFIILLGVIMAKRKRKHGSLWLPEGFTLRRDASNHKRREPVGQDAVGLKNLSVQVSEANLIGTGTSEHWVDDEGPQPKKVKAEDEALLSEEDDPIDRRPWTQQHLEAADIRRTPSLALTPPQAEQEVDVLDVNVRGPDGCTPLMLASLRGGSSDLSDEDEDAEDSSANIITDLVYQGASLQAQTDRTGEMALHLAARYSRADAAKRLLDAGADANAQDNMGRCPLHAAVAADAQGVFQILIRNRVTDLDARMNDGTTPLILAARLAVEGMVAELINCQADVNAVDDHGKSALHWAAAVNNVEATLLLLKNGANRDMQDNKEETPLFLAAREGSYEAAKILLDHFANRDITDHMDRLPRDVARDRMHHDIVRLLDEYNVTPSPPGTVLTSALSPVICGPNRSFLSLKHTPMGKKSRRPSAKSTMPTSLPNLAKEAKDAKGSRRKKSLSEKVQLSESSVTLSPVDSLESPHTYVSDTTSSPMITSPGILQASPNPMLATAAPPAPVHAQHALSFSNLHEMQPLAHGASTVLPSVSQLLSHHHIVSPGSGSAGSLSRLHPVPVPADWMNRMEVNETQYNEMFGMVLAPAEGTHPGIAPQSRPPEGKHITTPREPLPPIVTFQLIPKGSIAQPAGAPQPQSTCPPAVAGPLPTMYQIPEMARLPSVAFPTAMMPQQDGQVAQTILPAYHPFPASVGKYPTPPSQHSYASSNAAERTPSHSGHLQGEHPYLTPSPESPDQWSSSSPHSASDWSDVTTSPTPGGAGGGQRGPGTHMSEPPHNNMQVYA
Sequence of Pro-neuregulin-1, membrane-bound isoform (Homo sapiens) (Q02297 whole entry, looked up, the tested form may be a part, canonical isoform): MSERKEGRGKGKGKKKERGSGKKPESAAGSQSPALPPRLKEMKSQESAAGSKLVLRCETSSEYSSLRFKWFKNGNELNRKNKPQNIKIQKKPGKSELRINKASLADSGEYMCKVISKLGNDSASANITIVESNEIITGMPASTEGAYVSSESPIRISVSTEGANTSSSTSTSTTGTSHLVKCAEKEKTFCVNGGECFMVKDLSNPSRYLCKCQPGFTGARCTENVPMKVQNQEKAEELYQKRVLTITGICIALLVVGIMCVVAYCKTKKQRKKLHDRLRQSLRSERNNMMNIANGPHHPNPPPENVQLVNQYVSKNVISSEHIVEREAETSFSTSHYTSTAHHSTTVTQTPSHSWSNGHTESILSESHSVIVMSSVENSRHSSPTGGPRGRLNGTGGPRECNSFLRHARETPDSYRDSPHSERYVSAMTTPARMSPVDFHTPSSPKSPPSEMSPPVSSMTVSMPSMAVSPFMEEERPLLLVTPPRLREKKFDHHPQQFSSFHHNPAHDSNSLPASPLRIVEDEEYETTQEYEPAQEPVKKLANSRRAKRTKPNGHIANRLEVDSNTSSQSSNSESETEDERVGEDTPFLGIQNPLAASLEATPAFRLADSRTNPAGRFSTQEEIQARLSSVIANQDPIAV

CCc1oc(CC[C@@H](CO)NC(=O)NCCn2cc(C3(O)CCCCC3)nn2)c(C(=O)OC)c1C(=O)OC
composite z-score [1]: -0.33 | composite z-score [2]: 0.979 | composite z-score [3]: -0.0549 | composite z-score [4]: 0.809 | composite z-score [5]: 0.924 | composite z-score [6]: 0.172 | composite z-score [7]: 1.23 | z-score [8]: 0.306 (inactive) | composite z-score [9]: 0.457 | composite z-score [10]: -0.353

CN(C)CCCCCCNC(=O)[C@@H]1C[C@@H]2C(=O)N[C@@H](CCCCN)C(=O)N2[C@@H]1c1cccc(OCCO)c1
composite z-score [1]: 3.04 | composite z-score [2]: 2.4 | composite z-score [3]: 0.862 | composite z-score [4]: 1.13 | composite z-score [5]: 1.05 | composite z-score [6]: 2.75 | composite z-score [7]: 1.52 | z-score [8]: 0.718 (inactive) | composite z-score [9]: 3.58 | composite z-score [10]: 1.72

COc1ccc(C(O)C2C=CC3C(=O)NC(=O)C3N2Nc2ccccn2)cc1 (stereo not given)
composite z-score [1]: -0.0118 | composite z-score [2]: -0.765 | composite z-score [3]: 0.0143 | composite z-score [4]: 0.585 | composite z-score [5]: 0.891 | composite z-score [6]: 0.843 | composite z-score [7]: 0.844 | z-score [8]: 1 (inactive) | composite z-score [9]: 0.357 | composite z-score [10]: -0.159

O=C(NCc1ccc(F)cc1)[C@H]1C[C@H]2C(=O)N[C@@H](Cc3ccccc3)C(=O)N2[C@H]1c1ccc(O)cc1
composite z-score [1]: 1.12 | composite z-score [2]: 0.949 | composite z-score [3]: -0.185 | composite z-score [4]: -0.685 | composite z-score [5]: -0.878 | composite z-score [6]: -0.242 | composite z-score [7]: 1.2 | z-score [8]: 1.1 (inactive) | composite z-score [9]: -0.823 | composite z-score [10]: -0.0645

COCCOC(=O)N1C(=O)[C@@]2(c3cc(C#CCCO)ccc31)[C@H](C(=O)N1CCN(c3ncccn3)CC1)[C@H]1C(=O)O[C@H](c3ccccc3)[C@H](c3ccccc3)N1[C@@H]2c1ccccc1OCCO
composite z-score [1]: -0.545 | composite z-score [2]: 0.217 | composite z-score [3]: -0.0546 | composite z-score [4]: 0.537 | composite z-score [5]: 1.3 | composite z-score [6]: 1.37 | composite z-score [7]: 1.15 | z-score [8]: -0.428 (inactive) | composite z-score [9]: 0.335 | composite z-score [10]: -0.0296

NCCCCCNC(=O)[C@@H]1C[C@@H]2C(=O)NCC(=O)N2[C@@H]1c1ccc(O)cc1
composite z-score [1]: -0.293 | composite z-score [2]: 0.304 | composite z-score [3]: -0.129 | composite z-score [4]: 0.975 | composite z-score [5]: -0.195 | composite z-score [6]: 0.817 | composite z-score [7]: 1.25 | z-score [8]: 0.117 (inactive) | composite z-score [9]: -0.107 | composite z-score [10]: -0.0994

C=C[C@H](COC(C)=O)N(C(=O)OC(C)(C)C)S(=O)(=O)c1ccc(Br)cc1
composite z-score [1]: 0.726 | composite z-score [2]: 0.303 | composite z-score [3]: 0.278 | composite z-score [4]: 0.348 | composite z-score [5]: 1.33 | composite z-score [6]: -0.243 | composite z-score [7]: 0.652 | z-score [8]: -1.89 (inactive) | composite z-score [9]: 1.23 | composite z-score [10]: 0.32

[N-]=[N+]=NCc1ccccc1[C@@H]1OC(c2ccc(OCCCO)cc2)=N[C@]1(Cc1ccccc1N=[N+]=[N-])C(=O)N1CCOCC1
composite z-score [1]: 0.36 | composite z-score [2]: 0.485 | composite z-score [3]: 0.321 | composite z-score [4]: 0.636 | composite z-score [5]: 1.66 | composite z-score [6]: 1.77 | composite z-score [7]: 1.1 | z-score [8]: -0.825 (inactive) | composite z-score [9]: 1.08 | composite z-score [10]: -0.0994

CC(C)(C)OC(=O)CC[C@@]12N=C(c3ccc(OCCCO)cc3)O[C@@H]1c1ccccc1N(CCS(=O)(=O)c1ccccc1)C2=O
composite z-score [1]: 0.742 | composite z-score [2]: 0.066 | composite z-score [3]: -0.0174 | composite z-score [4]: -0.366 | composite z-score [5]: 0.893 | composite z-score [6]: 0.729 | composite z-score [7]: 1.11 | z-score [8]: -2.9 (inactive) | composite z-score [9]: 0.687 | composite z-score [10]: 0.0302

CCCCC(=C=CC[C@@H](O)c1ccccc1OCCO)CCO
composite z-score [1]: -0.347 | composite z-score [2]: 0.163 | composite z-score [3]: -0.0367 | composite z-score [4]: 0.352 | composite z-score [5]: -0.333 | composite z-score [6]: 0.991 | composite z-score [7]: 0.479 | z-score [8]: 0.0128 (inactive) | composite z-score [9]: 0.0797 | composite z-score [10]: -0.236

CC(C)OC(=O)C=C1C[C@@H](c2ccccc2C(F)(F)F)O[C@@H](c2ccccc2C(F)(F)F)O1
composite z-score [1]: -0.173 | composite z-score [2]: -0.11 | composite z-score [3]: -0.0924 | composite z-score [4]: -0.443 | composite z-score [5]: 0.647 | composite z-score [6]: 0.113 | composite z-score [7]: -0.0471 | z-score [8]: 0.009 (inactive) | composite z-score [9]: 0.2 | composite z-score [10]: -0.0994

COC(=O)C(CC#Cc1ccc2c(c1)[C@]1(C(=O)N2)[C@H](C(=O)O)[C@H]2C(=O)O[C@H](c3ccccc3)[C@H](c3ccccc3)N2[C@@H]1c1ccc(O)cc1)C(=O)OC
composite z-score [1]: 0.43 | composite z-score [2]: 0.108 | composite z-score [3]: -0.0973 | composite z-score [4]: 0.528 | composite z-score [5]: -0.806 | composite z-score [6]: 1.42 | composite z-score [7]: 1.23 | z-score [8]: 1.34 (inactive) | composite z-score [9]: -0.384 | composite z-score [10]: -0.236

COCCn1c(C(=O)N2CCCC2)cc2c1C[C@H]1CN(C(=O)c3ccccc3)[C@@](Cc3ccc(F)cc3)(C(=O)OC)[C@@H]21
composite z-score [1]: 0.123 | composite z-score [2]: 0.214 | composite z-score [3]: 0.24 | composite z-score [4]: 0.252 | composite z-score [5]: 1.41 | composite z-score [6]: 1.81 | composite z-score [7]: 0.997 | z-score [8]: 2.89 (inactive) | composite z-score [9]: 0.77 | composite z-score [10]: 0.0078

COCCOC(=O)N1C(=O)[C@@]2(c3cc(C#CC4=CCCCC4)ccc31)[C@H](C(N)=O)[C@H]1C(=O)O[C@H](c3ccccc3)[C@H](c3ccccc3)N1[C@@H]2c1ccc(OCCO)cc1
composite z-score [1]: -0.809 | composite z-score [2]: 0.897 | composite z-score [3]: -0.0009 | composite z-score [4]: 0.806 | composite z-score [5]: 0.254 | composite z-score [6]: 0.514 | composite z-score [7]: 1.19 | z-score [8]: -0.408 (inactive) | composite z-score [9]: -0.335 | composite z-score [10]: -0.237

O=C1c2ccccc2[C@@]2(Cc3ccccc3N(CC(F)(F)F)C2=O)[C@H](c2ccc(CO)cc2)N1Cc1ccccc1Cl
composite z-score [1]: -0.351 | composite z-score [2]: -0.112 | composite z-score [3]: -0.147 | composite z-score [4]: -0.0091 | composite z-score [5]: 0.0933 | composite z-score [6]: -0.0415 | composite z-score [7]: 0.222 | z-score [8]: -0.163 (inactive) | composite z-score [9]: -0.121 | composite z-score [10]: -0.226

[N-]=[N+]=NCc1ccccc1C[C@@]1(C(=O)NCC(O)CO)N=C(c2ccc(OCCCO)cc2)O[C@@H]1c1ccccc1N=[N+]=[N-] (stereo not given in full)
composite z-score [1]: 0.516 | composite z-score [2]: -0.133 | composite z-score [3]: 0.0109 | composite z-score [4]: 0.451 | composite z-score [5]: 0.669 | composite z-score [6]: 1.78 | composite z-score [7]: 1 | z-score [8]: -0.755 (inactive) | composite z-score [9]: 1.66 | composite z-score [10]: 0.0139

CC(C)N1C(=O)c2ccccc2[C@](C)(C(=O)NCc2ccccc2)[C@@H]1c1ccc(CO)cc1
composite z-score [1]: 0.197 | composite z-score [2]: 0.0699 | composite z-score [3]: -0.157 | composite z-score [4]: -0.158 | composite z-score [5]: -0.463 | composite z-score [6]: -1.06 | composite z-score [7]: 0.744 | z-score [8]: -1.03 (inactive) | composite z-score [9]: -0.27 | composite z-score [10]: -0.0994
